# Screening data as filed in PubChem.
# ST2 inh = IL1RL1 inhibition | 78,000 compounds, 2.3% hits | AlphaLISA ST2-Fc/biotin-IL-33 interaction, 1 h | Q01638 | inhibition, % for hits at 17 µM | AID 1259354; in the data active = inhibition above about 30%
# Target sequence (Q01638 whole entry, looked up): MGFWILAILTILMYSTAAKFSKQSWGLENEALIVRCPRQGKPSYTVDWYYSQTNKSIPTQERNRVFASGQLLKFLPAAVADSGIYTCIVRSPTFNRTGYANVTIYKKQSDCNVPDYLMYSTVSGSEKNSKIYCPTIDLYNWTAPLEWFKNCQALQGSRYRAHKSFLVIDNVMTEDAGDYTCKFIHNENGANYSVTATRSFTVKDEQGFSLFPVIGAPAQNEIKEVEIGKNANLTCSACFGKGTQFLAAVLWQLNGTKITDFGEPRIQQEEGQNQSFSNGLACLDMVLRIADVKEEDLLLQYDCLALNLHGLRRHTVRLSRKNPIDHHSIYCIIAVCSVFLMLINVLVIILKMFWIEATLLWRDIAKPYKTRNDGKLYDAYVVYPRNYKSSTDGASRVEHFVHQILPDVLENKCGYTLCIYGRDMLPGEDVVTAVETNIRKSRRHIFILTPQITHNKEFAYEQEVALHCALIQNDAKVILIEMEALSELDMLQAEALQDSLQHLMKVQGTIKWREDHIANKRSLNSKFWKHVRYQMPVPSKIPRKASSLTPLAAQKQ
# * = called active by the depositor; i = inactive; ! = a repeat was not active. The sample as a whole holds a higher share of hits than the screen did.
SMILES,ST2 inh
C=CCCC(=O)N1CCc2ccc(NC(=O)c3ccc(C(F)(F)F)cc3)cc2C1,i
Cc1nc(-c2ccccc2)ncc1C(=O)N1CC[C@@H]2CC[C@H](C1)N2C,i
COc1ccc(C(=O)Nc2cccc(-c3nc4cc(C)ccc4o3)c2)cc1[N+](=O)[O-],i
CCSc1nc2c(c(=O)n1-c1ccccc1OC)SCC2,i
Nc1nonc1-c1noc(COc2ccc(F)cc2)n1,i
Cc1ccc(C(=O)/C=C/C=C/C=C/N(C)C)o1,39.0%*
O=C(Nc1cccc(F)c1)c1cccc(Br)c1,i
COc1ccc(CN2C[C@H](O)C[C@H]2c2nc(-c3ccccc3)no2)cc1,i
O=[N+]([O-])c1cccc(-c2noc([C@@H]3C[C@@H](O)CN3Cc3ccc(CO)o3)n2)c1,58.0%*
Cc1ccc(-n2c(SC(C)c3ccccc3)nc3c(c2=O)SCC3)cc1 (configuration not stated),31.0%*!
CC(=O)Nc1cccc(C(=O)O)c1,i
O=C(C1CCCCCC1)N1C[C@@H]2CN(C(=O)C3CC3)C[C@]2(C(=O)O)C1,i
Oc1ccc(N=Cc2cccc(I)c2O)cc1-c1nc2ccccc2o1,41.0%*
Cc1nc2ncccn2c1-c1csc(Nc2cccc([N+](=O)[O-])c2)n1,37.0%*
CC(C)C1CN(C(=O)c2cc(=O)n(C)c(=O)n2C)CCC(=O)N1CC1CC1 (configuration not stated),i
O=C1N(Cc2cccc(Cl)c2)C[C@@H]2C[C@@H](c3ccc4nsnc4c3)N3CCC[C@@]123,40.0%*
COc1ccc(N2CCN(C(=O)CN(c3cccc(Cl)c3C)S(C)(=O)=O)CC2)cc1,i
C=CCNc1nc2ccccc2nc1NS(=O)(=O)c1ccc(Br)cc1,33.0%*
CCn1cnc2cc(NCc3ccc(C)cc3)ccc21,i
CCS(=O)(=O)N1CCN(c2cc(-c3ccc(OC)cc3)ncn2)CC1,i
CNc1ccccc1C(=O)Nc1cccc(NC(=O)Cc2ccccc2)c1,i
COc1ccc(S(=O)(=O)N(C)c2ccccc2)cc1,i
Cc1ccc(Cl)cc1NC(=O)N1CCC(n2c(C)nc3cccnc32)CC1,i
COc1ccc(CNc2oc(COc3ccc(OC)cc3)nc2C#N)cc1,i
O=C(C1CCCCC1)N1CC[C@H](c2nnc(-c3ccccc3)o2)C1,i
SMILES,ST2 inh
N#CCc1nc(-c2ccccc2)cs1,i
Cc1ccc2nc(-c3ccc(NC(=O)CSc4nc(C)cc(=O)[nH]4)cc3)sc2c1,i
CCc1nc2oc(C(=O)c3ccccc3)c(N)c2c2c1COC(C)(C)C2,40.0%*!
CCOc1ccc2c(=O)c(-c3ccc(F)cc3)c(C)oc2c1,i
COc1ccccc1NS(=O)(=O)c1ccc(Cl)cc1,i
COc1cc(NCCNC(=O)c2ccncc2)ncn1,i
COCCNC(=O)c1cc2cc3ccc(C)cc3nc2s1,i
CCC(C)NC(=O)c1ccc(NC(=O)Cn2c(=O)oc3ccccc32)cc1 (configuration not stated),i
CCCCC1(C)OC(=O)C(=Cc2ccc(N(CC)CC)cc2)C(=O)O1 (configuration not stated),33.0%*
CC(=O)Nc1ccc(-c2nc3ccc(NC(C)=O)cc3[nH]2)cc1,i
COC1=C(OC)C(=O)c2ccccc2C1=O,i
CC(=O)c1ccc(N=Cc2c(C)[nH]n(-c3ccccc3)c2=O)cc1,i
CCCNC(=O)c1sc2c(Cl)c(OC)ccc2c1Cl,53.0%*
CCCn1cnnc1CNC(=O)COc1c(C)ccc(C)c1C,i
Cc1cc(Cl)ccc1OC(C)C(=O)Nc1c(Cl)cccc1Cl (configuration not stated),i
CCOc1cc(Br)cc(C=O)c1O,i
CN1CCN([C@@H]2[C@H](O)[C@H](CO)O[C@@H]2CNC(=O)Nc2ccc(OC(F)(F)F)cc2)CC1,i
CCCCOC(=O)C1=C(C)Nc2nnnn2C1c1ccc(Br)cc1 (configuration not stated),i
O=C(NC[C@H]1CCc2ccccc2O1)c1cnn2c1CCCC2,i
CC1CCc2c(sc(NC(=O)c3noc4c3CCCCC4)c2C(N)=O)C1 (configuration not stated),i
N#C/C(=C\Nc1ccc(S(N)(=O)=O)cc1)c1nc(-c2ccccc2)cs1,i
CCOc1ccc(/C=C2\N=C(c3ccc(Br)cc3)OC2=O)cc1,i
O=C1OC(c2ccc3c(c2)OCO3)=N/C1=C\c1ccccc1Br,i
O=C(NCc1cccs1)C(=O)Nc1ccccc1Cl,i
NC(=O)CSc1nc2c([nH]c3ccccc32)c(=O)n1-c1ccc(Cl)cc1,i
